This note sets out measurements from ChEMBL document CHEMBL4513216, “Probing the Open Global Health Chemical Diversity Library for Multistage-Active Starting Points for Next-Generation Antimalarials” (ACS Infect Dis, 2020).

Out of some 68,000 compounds screened, about 2,700 (4%) showed an effect of 50% or more. Shown is part of a subset that was picked to be rich in strong results.

In the experiment the test system is Plasmodium berghei. The experiment can be described thus: Screen against P. berghei liver stage (PbLuc), transformed with Luciferase, at 2uM. Format: functional, HepG2. The following applies: tested at 2 uM.
On to `CN(C)C(CNCc1nc(-c2ccsc2)no1)c1cccs1` (stereo not given), for which the INHIBITION worked out at 58.14%. For `CSC1(CNC(=O)c2ccn(-c3ccccc3F)n2)CCOCC1` the value was -5.41%; for `O=C([C@H]1CC[C@@H]2[C@@H](CCN2Cc2nccs2)O1)N1CCCCO1`, 23.93%; for `CCCS(=O)(=O)N1CCC2(CC1)CN(CC1CCOC1)c1ccccc12` (stereo not given), 27.67%. With `CC(=O)Nc1cc(C(=O)N2CCOCC2c2ccc(C)o2)ccc1F` (stereo not given) the figure was 44.99%. Turning to `N#Cc1ccc(OC2CCN(CC(=O)NCC3CCCO3)CC2)cc1` (stereo not given), the INHIBITION is given as -27.4%. With `COc1ncc(C(=O)NCc2ccc(Br)cc2)cn1` the figure was 18.8%; with `CCc1nc2ccccc2c(=O)n1CC1(O)CCN(C(=O)C2CC2)CC1`, 29.89%. With `Cn1cc2c(n1)C(CNC1CCOCC1)OCC2` (stereo not given) the figure was -10.78%; with `CCOCC1c2c(ncn2C)CCN1C(=O)c1cscn1` (stereo not given), 16.78%.

On to `Cn1ccc(C(=O)NCc2ccc(N3CCCCC3)nc2)cc1=O`, for which the INHIBITION is recorded as 26.06%. Turning to `CNC(=O)[C@@H]1[C@@H](c2ccccc2)CN2CCN(Cc3ccco3)C[C@H]12`, the INHIBITION was determined as -0.14%. Turning to `CNC(=O)c1sccc1S(=O)(=O)Nc1ccc(C)cc1`, the INHIBITION was found to be 52.36%.

For `CCCS(=O)(=O)N1CCC2(CCC(=O)N(CCc3cccnc3)C2)CC1`, the INHIBITION was determined as 31.96%. With `Cc1ccc(CN2CCC[C@@H]3CN(C(=O)c4ccco4)C[C@@H]32)o1` the figure was 50.17%; with `CCCN1CCN(Cc2cn(CCC(N)=O)c3ccccc23)CC1`, 38.62%; with `CN1CCCCC1c1ncc2c(n1)CCN(Cc1ccc(Cl)c(F)c1)C2` (stereo not given), 56.99%.

Turning to `Fc1ccc(N2CCCN(Cc3ccc(-c4cc[nH]n4)o3)CC2)cc1`, the INHIBITION is listed as -62.99%. For `Fc1cccc(C2CCCCN2Cc2nc(-c3cnccn3)no2)c1` (stereo not given) the value was 58.69%. For `CCn1ncc(Br)c1CN(C)S(=O)(=O)c1ccc(C)cc1` the value was 0.3%. For `CS(=O)(=O)N1CCN2C(=O)N(C3CCOCC3)C[C@H]2C1` the value was 35.89%; for `O=C(O)C1(n2ccc(-c3ccco3)n2)CCN(Cc2cccnc2)CC1`, -30.35%; for `Cc1ccc(CN2CCCC(c3cncc(C)n3)C2)cn1` (stereo not given), -0.15%.

Regarding `Cc1nnsc1C(=O)N1CC[C@H](c2ccccc2)[C@@H]2[C@H]1CCCCN2C`, the INHIBITION stood at 22.81%.

Turning to `CCNC(=O)[C@@H]1C[C@H](NC(=O)c2ccc(C)s2)CN1Cc1ccc(C)o1`, the INHIBITION was -12.44%. With `O=C(NCC1Cn2nnc(-c3ccoc3)c2CO1)c1ccc[nH]1` (stereo not given) the figure was 12.21%; with `Cc1cc(NC(=O)NC2CCN(C(C)C)CC2)c2ncccc2c1`, -40.76%; with `CCN(Cc1nc2c(cnn2C)c(=O)[nH]1)c1ccccc1C`, -16.3%. For `O=C(NCc1cc(-c2ccccc2)no1)NC1CCCCNC1=O` (stereo not given), the INHIBITION was 65.38%.

Consider `NS(=O)(=O)c1ccc(NCc2ccco2)c2ncccc12`, for which the INHIBITION is given as 7.3%.

In the case of `O=C(Nc1nncs1)NC1CCCc2c1cnn2CCO` (stereo not given), the INHIBITION stood at 8.27%. Turning to `Cc1cc(CN2C[C@H](N3CCOCC3)[C@@H]3OCCC[C@@H]32)oc1C`, the INHIBITION is on record as -0.23%. Turning to `CC(C)n1cc(-n2cc3nc(N4CCOCC4)[nH]cc-3c2=O)cn1`, the INHIBITION turned out to be 53.22%. On to `CCCC1(CO)CCCN(C(=O)CNC(N)=O)C1` (stereo not given), for which the INHIBITION is reported as 3.49%. Regarding `COCCN(Cc1ccoc1)S(=O)(=O)c1ccc(F)c(C)c1`, the INHIBITION is -10.1%. For `CN(Cc1ccc(F)cc1)C(=O)Cn1nc(-c2ccc(F)cc2)oc1=O` the value was -10.54%. Consider `CCc1nc(CN(C(C)=O)C2CCN(CCc3ccncc3)C2)no1` (stereo not given), for which the INHIBITION is reported as -21.22%. Regarding `Cn1cc(CN2CCO[C@H]3CN(Cc4ccco4)C[C@H]32)cn1`, the INHIBITION came out at 10.53%. As for `Cc1ccc(C(=O)NCCC2CCN(C)CC2)cc1N(C)S(C)(=O)=O`, the INHIBITION is 36.05%. With `O=C(CCNc1ncccn1)NCc1cccc(OC(F)F)c1` the figure was 52.3%; with `COC(=O)[C@@H](Nc1nc(C2CCCC2)nc2c1cnn2C)[C@@H](C)O`, 40.4%. With `Cc1csc(C(Cc2ccsc2)NC(=O)CN(C)Cc2ccccn2)n1` (stereo not given), the INHIBITION is reported as 7.39%. With `CCn1cnnc1CNC(=O)N1CCOCC1` the figure was 27.31%; with `COCc1csc(NC(=O)NCc2ccc(C)s2)n1`, 50.93%. With `COc1ccc(C(=O)N2CC(c3ccncc3)C2)c(OC)c1OC` the figure was 45.56%; with `NC(=O)C1CCN(C(=O)c2cccn2Cc2cccs2)C1` (stereo not given), -8.9%; with `C[C@@H]1CN(C(=O)c2ccc(Br)cc2F)CC(C(N)=O)O1` (stereo not given in full), 57.34%. With `Cc1cc(-c2cc(S(=O)(=O)N3C[C@H](C4CC4)[C@@H](N)C3)c(C)s2)on1` the figure was 14.95%; with `Cc1ccccc1S(=O)(=O)NC(=O)C1(c2ccccc2)CCC1`, 28.54%.

For the compound `c1ccc(CO[C@H]2CC[C@H]3[C@H]2OCCN3CCN2CCCCC2)nc1`, the INHIBITION was found to be 27.42%.

Consider `COc1ccnc(N2CCN(C(=O)COCC(F)(F)F)CC2)n1`, for which the INHIBITION is listed as 4.19%. For `O=C(C1CCC1)N1CCC2(CCNCC2)C1` the value was 2.94%. With `CC(Cn1ccnc1)NCc1csc2c1CCCC2` (stereo not given) the figure was 66.4%.

On to `CC(C)=CCCC(C)CN1CCC(n2cc(C(=O)NCCO)nn2)CC1` (stereo not given), for which the INHIBITION is 48.93%. With `CCOC(=O)CCNC(=O)N1CCOC(Cc2cccc(OC)c2)C1` (stereo not given) the figure was 25.37%. With `Cc1ccsc1CN(CCN(C)C)C(=O)C1=NNC(=O)CC1` the figure was -1.87%. With `COc1cc(CN(C)C(=O)NCCC(=O)NC2CCCC2)ccc1SC` the figure was 49.88%; with `CCc1cc(C(=O)N2CCc3nc4c(C)csc4c(=O)n3CC2)on1`, 51.32%; with `CSCCc1n[nH]c2c1CN(S(=O)(=O)c1cn(C)c(C)n1)CC2`, 41.07%. In the case of `CN(Cc1cn2c(n1)CN(Cc1ccsc1)CC2)Cc1ccco1`, the INHIBITION is -9.48%.

For `O=C(NCC1CCCN1CCc1ccccc1)NCC1(O)CCC1` (stereo not given), the INHIBITION amounted to 57.34%. Regarding `O=S(=O)(c1ccc(-c2nc3c([nH]2)CCNC3)cc1)N1CCCC1`, the INHIBITION was found to be 52.3%.

Take `COCCC(=O)N1CC[C@@H](N(C)C)[C@@H]1Cc1ccccc1`: the INHIBITION was 2.71%. For `Cc1cc(C)nc(N2CCC(Cn3cc(C(N)=O)cn3)CC2)n1` the value was 0.93%. For `Cc1nc(N2CCOCC2)nc2c1CCN(Cc1nccn1C)CC2` the value was 13.25%. For `COc1cccc(Nc2nc(-c3ccncc3)nc3c2CNCC3)c1` the value was 12.6%.

Take `CN1C(=O)c2cccc(NC(=O)c3ccc4c(c3)OCCO4)c2C1=O`: the INHIBITION turned out to be 27.8%. For `CNc1cc2c(nn1)CCN(C(=O)c1ccc3c(c1)OCO3)C2` the value was 50.18%; for `Cc1cc(CN2CCC(c3ccnn3CCO)CC2)no1`, 20.28%. Consider `Clc1ccc(-c2nnc([C@H]3CCN(C4CCCCC4)C3)o2)cc1`, for which the INHIBITION worked out at -57.27%.
